Source: PubChem BioAssay
Sampled rows, rich in hits. Any-hit rate of the full collection: about 21%.
D3 ag: D3 dopamine receptor (human) agonism | max activation, % | 410,000 compounds, 0.58% hits | P35462 | D3R DiscoveRx beta-arrestin cells, luminescence, 90 min; in the data active = max activation above about 30%
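Cells at 1500/well, incubated overnight, then treated with pinned compounds (dopamine as control) for 90 min at 37 degrees C. DiscoveRx reagent added for 30 - 60 minutes at room temperature; luminescence read.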
DRD3 antagonist: antagonists of human D3 dopamine receptor; P35462; D3R cells, DiscoveRx beta-arrestin luminescence, antagonist mode; hits give low values; max response, negative = inhibition, %; 360,000 compounds, 2.5% hits; AID 652054; in the data active = max response below about -50%; inconclusive = no clear call, values can overlap the other calls
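Cells plated overnight at 1500 cells/well, then exposed to library compounds with dopamine controls for 90 minutes at 37 degrees C. DiscoveRx reagent added for 30–60 minutes at room temperature; luminescence read, quantitative HTS format.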
DT40 TDP1 CPT: growth inhibition of DT40 Tdp1-/-;hTDP1 cells with camptothecin (screen for TDP1 inhibitors). 420,000 compounds, 12% hits. chicken DT40 Tdp1-/-;hTDP1 cells + 20 nM CPT, ATP luminescence, 48 h. Potency, µM (series often up to 46.2 µM), hits mostly inhibitors; also: nearly all actives have a fitted effect of over 55% in size
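Chicken DT40 Tdp1-/- cells complemented with human TDP1, 400 cells/well, exposed to compounds plus 20 nM camptothecin for at least 48 h at 37 C; viability read as ATP content by CellTiter-Glo luminescence.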
ClpP mod: qHTS Assay for Activators of ClpP; ATP-dependent Clp protease proteolytic subunit (Bacillus subtilis (strain 168)), P80244; purified B. subtilis ClpP, FRET peptide cleavage, 20 min; Potency, µM (highest dose often 57.5 µM); 340,000 compounds, 1.9% hits; active = well fitted falling curve with a large enough effect; inconclusive = small, poorly fitted or top-dose-only effect; inactive = no such curve, though single readings can be large or run the other way; also: the source files actives as falling curves though it sought activators and does not explain the sign; nearly all actives have a fitted effect of over 65% in size
Target sequence (P80244 whole entry, looked up): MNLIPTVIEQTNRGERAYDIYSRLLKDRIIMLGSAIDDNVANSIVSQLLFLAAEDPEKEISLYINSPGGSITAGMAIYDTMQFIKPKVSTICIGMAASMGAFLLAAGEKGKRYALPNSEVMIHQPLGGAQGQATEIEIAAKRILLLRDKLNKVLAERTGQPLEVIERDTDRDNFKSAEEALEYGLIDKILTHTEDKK
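FRET quenching reversal measured ClpP activation: 10 microg/mL B. subtilis ClpP at pH 8 with the FRET-FV decapeptide, read at 430 nm after 320 nm excitation. The 20-min minus 0-min signal was scaled between DMSO/no-enzyme wells and ADEP (5.8 microM final).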
IL-1B inflam inh: blocks inflammasome-driven IL-1 beta release. THP-1 LPS/ATP IL-1B secretion, AlphaLISA, 16 h; hits give low values. 360,000 compounds, 4.7% hits. activity change, % at 57.5 µM; in the data active = activity change below about -50%; inconclusive = mostly about -30% to -49%
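THP-1 cells pretreated 1 hr with compounds (up to 57.5 uM final), then stimulated with LPS (250 ng/mL final) plus ATP (1.25 mM final); secreted IL-1B measured by AlphaLISA after 16 hr, decreased signal indicating inhibition.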
DT40 TDP1 no CPT: qHTS for Inhibitors of human tyrosyl-DNA phosphodiesterase 1 (TDP1): qHTS in cells in absence of CPT. 420,000 compounds, 15% hits. AID 686978, 2013. DT40 Tdp1-/- hTDP1 cells, no CPT, ATP luminescence, 48 h. Potency, µM (top dose mostly 46.2 µM), most hits filed as inhibitors; also: nearly all actives have a fitted effect of over 55% in size
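No-CPT arm: Tdp1-/-;hTDP1 DT40 cells (400/well) plus compounds, incubated ≥48 hr at 37 °C. Readout CellTiter-Glo luminescence.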
A number is an active result; – = inactive; ? = inconclusive; · = not tested or not shown. Unless noted, calls follow the shape of the dose curve; as a rule, active = well fitted inhibition curve with a large enough effect; inconclusive = small, poorly fitted or top-dose-only effect; inactive = flat fitted curve, though single readings scatter.

SMILES	D3 ag	DRD3 antagonist	DT40 TDP1 CPT	ClpP mod	IL-1B inflam inh	DT40 TDP1 no CPT
Cc1nc(-c2ccc(NC(=O)C3CC3)cc2)cs1	–	–	23µM	·	–	18µM
CC(=O)Nc1ccc(OCCOc2ccc(/C=C3/C(=N)N4C=CSC4=NC3=O)cc2)cc1	–	–	21µM	–	–	10µM
CC1=NN(c2nc(C)cc(C)n2)C(=O)C1CCC(C)C (centres undefined)	–	-60	?	–	–	?
CCN1C(=O)[C@H]2[C@@H](c3ccccc3)N[C@]3(CCCN(Cc4ccccc4)C3=O)[C@H]2C1=O	–	–	–	–	–	–
CCc1ccc2nc(Nc3ccc(OC)cc3OC)c(C#N)cc2c1	–	–	–	·	–	?
O=C(CSCc1ccccc1)Nc1cccc(F)c1	–	–	7.3µM	–	–	?
Cc1ccc(Cl)cc1N1CCN(C(=O)c2cn(C)c3ccc(S(=O)(=O)N4CCC(C)CC4)cc3c2=O)CC1	–	·	–	–	·	–
N=c1ccn2c(n1)O[C@H]1[C@@H](CO)[C@H](O)O[C@H]12	–	–	0.037µM	–	–	0.0058µM
CC(=O)Nc1ccc(C(=O)Nc2nc(-c3cccnc3)cs2)cc1	–	–	–	11µM	–	?
CCN1CCN(c2nc(Nc3cccc(OC)c3)nc(N)c2[N+](=O)[O-])CC1	–	–	13µM	–	–	9.2µM
COc1ccc(-c2cc(NC(C)=O)c3ncc(-c4cccc(C(F)(F)F)c4)n3c2)c(OC)c1	–	–	?	?	–	?
COc1ccc2nc3sc(C(=O)N4CCN(C)CC4)cc3cc2c1	–	–	–	?	–	–
CCC(=C(c1ccc(OC)cc1)c1ccc(OC)cc1)c1cn(CC(O)CN2CCN(C)CC2)c2ccccc12 (centres undefined)	–	–	10.3µM	–	-106.5	13µM
O=C(c1ccc(-c2ccccc2)cc1)N1CCC2CC1c1cc(-c3ccc4c(c3)OCO4)ccc12 (centres undefined)	–	–	?	–	–	?
CCc1ccccc1OCC(=O)Nc1ccc(S(=O)(=O)Nc2nc(C)cc(C)n2)cc1	–	·	–	–	·	?
COc1ccc(Cn2nnc(C(=O)Nc3cc(OC)ccc3OC)c2N)cc1	–	·	18µM	–	·	?
Cc1nc2ccccc2n1S(=O)(=O)c1cc(C(=O)O)ccc1Cl	–	–	–	–	–	–
Cn1cc(-c2cc3n(n2)CCC(=O)N3CCCC(=O)Nc2ccccc2Cl)c2ccccc21	–	·	18µM	–	·	18µM
CN(C)c1ccc(NC(=O)Nc2ccc3c(c2)c(=O)n(C)n3Cc2ccc(Cl)cc2)cc1	–	–	?	–	?	?
O=C(Nc1nc(-c2ccccn2)cs1)c1ccccc1-n1cnnn1	–	–	2.6µM	–	–	?
Cc1ccc(CS(=O)Cc2ccc(C(=O)N3CCN(c4cccc(C)c4C)CC3)o2)cc1 (centres undefined)	–	–	?	–	–	21µM
CCc1ccc(OCC(=O)N/N=C\c2ccco2)c([N+](=O)[O-])c1	–	–	–	–	–	–
CC(C)c1ccccc1OCCNC(=O)c1cccnc1	–	–	18µM	·	–	21µM
O=C1CC[C@H](OCc2ccccc2)CCN1[C@H](CSc1ccccc1)Cc1ccccc1	–	–	–	–	–	?
CCC1=Nc2cc(C(=O)NCCCOC(C)C)ccc2Sc2ccccc21	–	–	?	–	–	?
SMILES	D3 ag	DRD3 antagonist	DT40 TDP1 CPT	ClpP mod	IL-1B inflam inh	DT40 TDP1 no CPT
COc1cc(CCNC(=O)c2ccc3c(c2)c(C)c(C)n3Cc2cccc(C)c2)cc(OC)c1OC	–	·	7.3µM	–	·	5.2µM
CC(C)c1ccc(NCCC(=O)c2cccs2)cc1	–	–	5.2µM	–	–	5.2µM
Cc1ccc(S(=O)(=O)N2CCCC2CNC(=O)c2ccc3c(c2)OCO3)cc1 (centres undefined)	–	–	?	·	–	18µM
Cc1ccc(CNC(=O)c2ccc(N3CCC4(CC3)CC(c3ccccc3)=NO4)c([N+](=O)[O-])c2)cc1	–	-61	?	–	–	?
Nc1cccc(C(=O)Nc2ccc3nc(-c4cccnc4)[nH]c3c2)c1	–	–	–	–	–	–
Cc1nc(-c2nnc(SCC(=O)Nc3ccc(C(F)(F)F)cc3)n2C)cs1	–	–	–	–	–	?
